Screens from PubChem BioAssay.
Sampled rows, rich in hits. Any-hit rate of the full collection: about 32%.
CYP2C19 act: activators of human cytochrome P450 2C19; P33261; recombinant CYP2C19, luciferin-H EGE luminescence; hits give high values; 0 = fully inhibited enzyme, 1 = untreated enzyme; activation factor at 5 µM; 96,000 tested, under 10 active;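 active means activation factor of at least 2 at 5 µM in the primary screen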;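 further: 0 = wells with 2.5 mM tranylcypromine and 1 = vehicle-only wells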
CYP2C9 activ: increases human cytochrome P450 2C9 activity. P11712. recombinant CYP2C9, luciferin-H conversion, luminescence; hits give high values; factor 1 = untreated enzyme, 0 = blocked. activation factor at 5 µM. 1.4% of 96,000 active. AID 1024;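 active means activation factor of 2 or more for CYP2C9 at a 5 µM dose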;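 further: 0 = sulfaphenazole-blocked wells and 1 = vehicle-only wells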
Target sequence (P11712 whole entry, looked up): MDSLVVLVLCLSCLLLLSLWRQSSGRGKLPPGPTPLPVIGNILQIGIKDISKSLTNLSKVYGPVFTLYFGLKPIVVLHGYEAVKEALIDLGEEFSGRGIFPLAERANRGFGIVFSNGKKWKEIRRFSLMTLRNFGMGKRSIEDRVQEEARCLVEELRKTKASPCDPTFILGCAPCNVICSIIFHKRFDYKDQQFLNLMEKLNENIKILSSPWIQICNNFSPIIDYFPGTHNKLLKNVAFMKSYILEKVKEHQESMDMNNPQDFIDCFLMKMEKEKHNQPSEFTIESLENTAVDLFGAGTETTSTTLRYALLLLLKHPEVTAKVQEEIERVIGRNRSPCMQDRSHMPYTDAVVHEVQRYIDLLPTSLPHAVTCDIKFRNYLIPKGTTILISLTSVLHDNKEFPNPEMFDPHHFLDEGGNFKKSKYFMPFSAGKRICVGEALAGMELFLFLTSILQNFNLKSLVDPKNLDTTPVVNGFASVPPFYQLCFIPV
PostGolgi ctrl: growth of the yeast control strain, post-Golgi counter-screen. AID 738. efflux-deficient yeast background strain, growth absorbance A615, 16 h. inhibition, % at 10 µM. 5% of 98,000 active
PostGolgi yeast: growth inhibition of a yeast mutant, post-Golgi transport screen; 0.9% of 98,000 active; post-Golgi transport phenotypic cell assay; inhibition, % at 10 µM;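 further: yeast cells grown in 1536-well plates; yeast grown about 18 h at 30C before absorbance read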
CYP2C19 inhib: blocks human cytochrome P450 2C19 | P33261 | CYP2C19 Supersomes, luciferin-H EGE luminescence, 30 min | inhibition, % at 5 µM | 21% of 96,000 active | AID 778;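 active means CYP2C19 inhibition above a set limit at 5 µM in the primary screen, cut at about 50% in these data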;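 further: plate controls were negative control wells for no effect and 2.5 mM tranylcypromine positive control for full effect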
CYP2C9 inh: blocks human cytochrome P450 2C9 | P11712 | CYP2C9 Supersomes, luciferin-H conversion, luminescence | inhibition, % at 5 µM | 20% of 96,000 active | AID 777;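 active means blocking of liver enzyme CYP2C9 beyond about 50% at 5 µM, limit read from the data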
* = called active by the depositor; . = not tested or not shown. Unless noted, no stated cut-off is given here; in the data, active means inhibition above about 30%; inactive means the rest.

SMILES	CYP2C19 act	CYP2C9 activ	PostGolgi ctrl	PostGolgi yeast	CYP2C19 inhib	CYP2C9 inh
O/N=C/CCn1c(=S)sc2ccccc21	0.5	5.1*	10	17	50	-409
COc1ccc(NC(=O)Cn2nc(C(F)(F)F)c3c2CCCC3)c(OC)c1	0.3	0.7	0	-2	75*	27
O=C(Nc1ccc2ccccc2c1)c1cccnc1	0.8	0.9	10	5	17	8
O=C(c1ccc(-c2nnc(Nc3ccccc3)c3ccccc23)cc1)N1C[C@H]2C[C@H](C1)c1cccc(=O)n1C2	0.9	0.7	9	-7	9	34
COc1ccc(Cn2nnnc2C(c2ccccc2)N2CCN(C3CCCC3)CC2)cc1 (centres undefined)	0.2	0.9	2	-6	78*	11
CCc1nc2ccccc2n1Cc1ccc(OC)c(OC)c1	.	.	2	5	.	.
COc1ccc(OC)c(C2CC(=O)NC(SC)=C2C#N)c1 (centres undefined)	0.5	0.4	-3	-7	48	64*
Nn1c(=O)c2ccccc2n2c(SCc3ccc(C(F)(F)F)cc3)nnc12	0.6	0.5	1	-3	42	50*
CCOC(=O)CC1C(=O)NCCN1C(=O)c1cccc(C(F)(F)F)c1 (centres undefined)	1.1	1	3	4	-7	3
O=C(Nc1ccc(N2CCOCC2)c(Cl)c1)c1cccc(F)c1	1.1	1	12	-23	-8	-5
C=CCn1c(SCC(=O)NC(C)(C)C)nnc1-c1ccccc1O	0.7	0.9	5	9	30	11
COC(=O)C1=C(C)N(CCC2=CCCCC2)C(=O)C1	0	0.6	3	1	98*	44
CC12CCC(c3c(CO)nn(-c4ccccc4)c31)C2(C)C (centres undefined)	0.4	1.2	10	9	59*	-16
CC(C)OC(=O)CN1C(=O)C(C)(C)Oc2ccc(C(=O)NC(C)(C)C)cc21	0.6	0.3	10	-1	36	73*
CCCN(CCC)S(=O)(=O)c1ccc2c(c1)CCCN2C(C)=O	1	1	-4	19	2	-2
Cc1ccccc1S(=O)(=O)Cc1ccc(C(=O)O)o1	1.2	1.1	1	20	-16	-13
Cc1nc2sc(C(c3ccco3)N3CCC(Cc4ccccc4)CC3)c(O)n2n1 (centres undefined)	.	.	13	-2	.	.
CCOc1ccc(NC(=O)C(=O)NCCCn2ccnc2)cc1	0.3	0.4	0	20	73*	60*
C=Cn1ccnc1P(=S)(c1ccc2c(c1)c1ccccc1n2CC)c1nccn1C=C	1	0.7	16	0	2	27
CN1c2ccccc2C(C)(C)[C@]12C=Cc1cc(O)ccc1O2	0	0.1	14	-5	97*	95*
CCOC(=O)N1CCC(NS(=O)(=O)c2ccc3c(c2)OCC(=O)N3)CC1	1	1	17	11	1	2
Cc1ccc(-c2[nH]nc(N)c2N=Nc2ccccc2C)cc1	0.7	0.8	63*	54*	29	18
CCOc1ccc2oc(-c3ccccc3)c(C(=O)O)c2c1	1.1	1.1	-2	-2	-10	-12
COc1ccc(C(=O)Nc2nc3c(s2)Cc2cc(OC)ccc2-3)cc1	0.7	0.6	10	-3	34	37
Cc1cc2ccccc2n1CCNC(=O)Cc1ccccc1	0	0.2	6	-5	96*	81*
SMILES	CYP2C19 act	CYP2C9 activ	PostGolgi ctrl	PostGolgi yeast	CYP2C19 inhib	CYP2C9 inh
CCOc1ccc2oc(-c3ccccc3)c(C(=O)N3CCN(CCO)CC3)c2c1	0.6	0.2	2	-6	40	82*
CC(=O)Nc1ccc(OCC(=O)c2ccc(C)cc2C)cc1	0.3	1	7	-3	72*	-2
CCOC(=O)Cc1csc(NC(=O)c2c(O)c3ccccc3n(C)c2=O)n1	1	1.2	.	.	-4	-22
Cc1cccc(N(CC(=O)NC2CCCC2)C(=O)CCCC(=O)Nc2ccccn2)c1	0.2	0.4	9	-7	78*	62*
CCOC(=O)c1nn(-c2ccc3c(c2)OCO3)cc1O	.	.	16	0	.	.
COc1cccc2c(C)nc(Nc3nc(CSc4nnc(C)s4)cc(=O)[nH]3)nc12	1	1	9	-6	4	4
Cn1cc(SCC(=O)N2CCOCC2)c2ccccc21	0.1	1.3	-3	-1	90*	-25
COc1ccc(-c2cc(C(=O)N/N=C/c3sccc3C)c3ccccc3n2)c(OC)c1	0.3	0.1	23	6	65*	88*
Cc1cc(C(C)(C)C)cc(S(=O)(=O)NCC(=O)O)c1C	0.9	2.3*	14	12	14	-134
CCOc1cc(-c2noc(-c3ccncc3)n2)cc(Br)c1OC	0.2	0.7	0	-2	76*	32
Nc1c(C(=O)Nc2ccc3c(c2)OCCO3)nnn1CCc1ccccc1	0.4	0.2	12	-8	57*	79*
CCCCCNC(=O)Cc1cc(=O)[nH]c(=O)[nH]1	0.8	1	-1	5	17	2
COc1ccc(-n2nc3c(c2NC(=O)C2CCCC2)CS(=O)C3)cc1 (centres undefined)	0.9	0.9	4	-5	9	5
CCOC(=O)c1cc(-c2cc3ccccc3o2)n[nH]1	0.7	0.8	14	-3	31	23
CCCOC(=O)NC(CC)COC(=O)Nc1cccc(C)c1C (centres undefined)	0.3	0.8	-7	-1	72*	16
COCCn1c(C)cc(C(=O)COc2nc3ccccc3nc2C)c1C	0.8	1	5	-2	16	-4
O=C(CCC(=O)N(c1ccccc1)C(C(=O)NC1CCCC1)c1ccncc1)Nc1cccnc1 (centres undefined)	0.3	0.5	3	6	70*	46
O=C(NCc1ccc2c(c1)OCO2)c1ccncc1	0.3	0.7	3	-11	68*	26
COc1ccc(/C=N/NC(=O)c2cccc([N+](=O)[O-])c2)cc1OC(=O)c1ccccc1	0.6	0.5	33*	-13	42	48
Cc1cc(C)cc(Oc2nn[nH]n2)c1	1	1	-3	4	-3	3
Cc1cccc(NC(=O)CN2C(=O)COc3ccc(Cl)cc32)c1	0.3	0.8	.	.	72*	18
